Experiment [1] can be described thus: qHTS assay to identify small molecule agonists of the TGF-beta/Smad signaling pathway (AID 1346859; active = well fitted activation curve with a large enough effect in the signal ratio in the repeat runs, not every such curve was filed as active; the % refers to the signal ratio; note: series mostly up to about 77 µM). The method in brief:
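Dual-wavelength fluorescence (460/530 nm emission) quantified beta-lactamase expression under the Smad binding element in HEK 293T cells following 5 hr compound treatment at 37 C.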

Experiment [2] deals with Thyrotropin-releasing hormone receptor (Homo sapiens) (UniProt P34981). Briefly: qHTS assay to identify small molecule antagonists of the thyrotropin-releasing hormone receptor (TRHR) signaling pathway (AID 1346877; active = well fitted inhibition curve with a large enough effect in the repeat runs, not every such curve was filed as active; note: series mostly up to about 51 µM). The method in brief:
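Intracellular calcium fluorescence, read kinetically every second over 3 min, reports TRH-evoked signalling in HEK293 cells carrying TRHR. Test compounds were added 5 min ahead of a 1 nM TRH challenge.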

Experiment [3] shares this target. The experiment in a line: qHTS assay to identify small molecule agonists of the thyrotropin-releasing hormone receptor (TRHR) signaling pathway (AID 1346891; calls by dose curve;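 note: HEK293 cells expressing TRHR with calcium dye readout; series mostly up to about 58 µM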). The gist of the method: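 Kinetic fluorescence (3 min, 1 s intervals) reported intracellular calcium after compound transfer onto TRHR-Hek293 cells pre-loaded with dye for 2 h at 37 °C.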
A short description of experiment [4]: Human pregnane X receptor (PXR) small molecule agonists, qHTS cell viability counter screen (AID 1346977). Note: nearly all actives have a fitted effect of over 50% in size. The gist of the method:
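HepG2 cells stably carrying the PXR-Luc reporter are cultured with 5% charcoal-stripped FBS and treated with compounds for 24hr. CellTiter-Fluor is added at 23hr and fluorescence is read after 1hr.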

Experiment [5] can be described thus: Caspase-3/7 induction in HepG2 cells by small molecules, qHTS assay (AID 1346978). Note: nearly all actives have a fitted effect of over 15% in size. The gist of the method: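 Wild-type HepG2 cells (2,000/well) were settled 5 h at 37 C, 5% CO2, then exposed to compounds in DMSO for 17 h. Caspase-3/7 activity was read by luminescence 30 min after adding Caspase-Glo 3/7 reagent at room temperature.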
The nature of experiment [6]: Caspase-3/7 induction in CHO-K1 cells by small molecules, qHTS cell viability counter screen (AID 1346979). Note: nearly all actives have a fitted effect of over 35% in size. The gist of the method:
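Seeding: 1,500 CHO-K1 cells/well. Rest: 5hr, 37C. Treatment: compounds in DMSO, 16hr. Read: CellTiter-Fluor, 1hr, fluorescence.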

The nature of experiment [7]: Caspase-3/7 induction in CHO-K1 cells by small molecules, qHTS assay (AID 1346980). Note: nearly all actives have a fitted effect of over 15% in size. The method in brief:
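Wild-type cells were seeded at 1,500 per well and settled 5 hr at 37 C, 5% CO2, then exposed to DMSO-dissolved compounds for 17 hr. Caspase-Glo 3/7 reagent was added, and luminescence was read after 30min at room temperature.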

A short description of experiment [8]: Caspase-3/7 induction in HepG2 cells by small molecules, qHTS cell viability counter screen (AID 1346981). Note: series mostly up to about 92 µM; nearly all actives have a fitted effect of over 30% in size. The gist of the method: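 HepG2, WT, 2,000 cells/well; 5 hr pre-incubation 37 C/5% CO2; compound pin-transferred from DMSO; 16 hr exposure; CellTiter-Fluor, 1 hr; fluorescence read.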
The target of experiment [9] is Nuclear receptor subfamily 1 group I member 2 (Homo sapiens) (UniProt O75469). Briefly: Human pregnane X receptor (PXR) small molecule agonists, qHTS assay (AID 1346982). Note: nearly all actives have a fitted effect of over 35% in size. Note: potency is the fitted concentration of half-maximal effect. The method in brief:
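Luciferase signal from ONE-Glo (30 min, room temperature) measured activation of hPXR-driven CYP3A4 reporter expression in PXR-Luc HepG2 cells treated with compounds for 24 hr at 37 C.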

Experiment [10] concerns the target Voltage-gated inwardly rectifying potassium channel KCNH2 (Homo sapiens) (UniProt Q12809). The experiment in a line: Human Ether-a-go-go-Related Gene (hERG) channel small molecule antagonists: fluorescence cell-based qHTS assay (AID 1671200).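 Note: hERG-expressing U2OS cells given a thallium stimulus after FluxOR II dye loading; series mostly up to about 77 µM; nearly all actives have a fitted effect of over 50% in size.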 The gist of the method: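 First, 1000 cells per well are seeded and cultured overnight at 37 C. Next, FluxOR II dye is loaded for 1 h at room temperature, protected from light. After 10 more minutes, stimulus is added and fluorescence is read.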

For experiment [11], the target named is Cytochrome P450 3A4 (Homo sapiens) (UniProt P08684). Briefly: Cytochrome P450 Family 3 Subfamily A Member 4 (CYP3A4) small molecule antagonists: luciferase reporter qHTS assay (AID 1671201). Note: series mostly up to about 120 µM; nearly all actives have a fitted effect of over 50% in size. The gist of the method: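 Enzyme and proluciferin substrate are mixed with test chemicals for 10 min, then NADPH regeneration system drives turnover for 1 h at room temperature. A detection reagent halts the reaction; luminescence after 20 min gives relative activity.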
Chain of Cytochrome P450 3A4 (Homo sapiens) (P08684 whole entry, looked up): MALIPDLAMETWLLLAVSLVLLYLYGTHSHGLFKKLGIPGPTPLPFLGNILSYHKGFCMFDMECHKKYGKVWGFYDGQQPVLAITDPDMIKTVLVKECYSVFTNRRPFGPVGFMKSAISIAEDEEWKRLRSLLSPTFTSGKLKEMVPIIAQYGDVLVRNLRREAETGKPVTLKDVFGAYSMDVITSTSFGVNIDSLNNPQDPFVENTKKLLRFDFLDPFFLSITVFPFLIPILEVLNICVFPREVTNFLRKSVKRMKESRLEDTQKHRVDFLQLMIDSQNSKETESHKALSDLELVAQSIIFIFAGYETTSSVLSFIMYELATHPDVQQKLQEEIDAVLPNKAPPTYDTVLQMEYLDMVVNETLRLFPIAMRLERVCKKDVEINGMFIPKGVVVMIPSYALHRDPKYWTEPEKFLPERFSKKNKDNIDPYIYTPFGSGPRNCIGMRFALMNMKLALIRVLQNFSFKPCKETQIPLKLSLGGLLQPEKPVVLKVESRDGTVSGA

In experiment [12] the target is Cytochrome P450 2D6 (Homo sapiens) (UniProt P10635). Briefly: Cytochrome P450 Family 2 Subfamily D Member 6 (CYP2D6) small molecule antagonists: luciferase reporter qHTS assay (AID 1671196). Note: nearly all actives have a fitted effect of over 50% in size. Note: potency is the fitted concentration of half-maximal effect. The method in brief:
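Read-out is luminescence from luciferin formed by CYP2D6 turnover of a proluciferin substrate, recorded as relative luminescence units. Reactions ran 1 h at room temperature after NADPH regeneration solution was added.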

Experiment [13] has as its target Cytochrome P450 2C19 (Homo sapiens) (UniProt P33261). Briefly: Cytochrome P450 Family 2 Subfamily C Member 19 (CYP2C19) small molecule antagonists: luciferase reporter qHTS assay (AID 1671197). Note: nearly all actives have a fitted effect of over 65% in size. Note: potency is the fitted concentration of half-maximal effect. The gist of the method: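 Compounds were tested on CYP2C19 activity via proluciferin conversion to luciferin. The 37C, 1 h reaction followed NADPH addition; detection reagent stopped it.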

For experiment [14], the target named is Cytochrome P450 2C9 (Homo sapiens) (UniProt P11712). The experiment in a line: Cytochrome P450 Family 2 Subfamily C Member 9 (CYP2C9) small molecule antagonists: luciferase reporter qHTS assay (AID 1671198). Note: nearly all actives have a fitted effect of over 50% in size. Note: potency is the fitted concentration of half-maximal effect. The gist of the method: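 CYP2C9 activity was measured with a P450-Glo proluciferin substrate. Enzyme–substrate mix was held with compound for 10 min at room temperature, then NADPH regeneration solution was added for 1 h at 37C. Luciferin product was read as luminescence.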
Chain of Cytochrome P450 2C9 (Homo sapiens) (P11712 whole entry, looked up): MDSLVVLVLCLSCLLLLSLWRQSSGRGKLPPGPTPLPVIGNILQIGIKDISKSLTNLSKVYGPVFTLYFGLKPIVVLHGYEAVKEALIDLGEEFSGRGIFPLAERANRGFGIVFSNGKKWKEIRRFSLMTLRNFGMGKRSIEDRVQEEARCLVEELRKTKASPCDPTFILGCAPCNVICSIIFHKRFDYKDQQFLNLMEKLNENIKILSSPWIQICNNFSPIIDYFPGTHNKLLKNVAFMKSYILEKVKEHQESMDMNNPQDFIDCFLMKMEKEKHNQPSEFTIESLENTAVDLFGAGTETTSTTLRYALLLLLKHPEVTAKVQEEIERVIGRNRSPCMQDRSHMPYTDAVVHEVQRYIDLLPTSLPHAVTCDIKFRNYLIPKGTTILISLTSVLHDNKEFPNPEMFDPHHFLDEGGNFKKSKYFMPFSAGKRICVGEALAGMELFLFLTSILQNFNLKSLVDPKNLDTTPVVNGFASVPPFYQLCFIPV

In experiment [15] the target is Nuclear receptor subfamily 1 group I member 2 (Rattus norvegicus) (UniProt Q9R1A7). The experiment in a line: Rat pregnane X receptor (rPXR) activation by small molecules, qHTS assay (AID 1346983). Note: nearly all actives have a fitted effect of over 20% in size. Note: potency is the fitted concentration of half-maximal effect. To be noted: rPXR luciferase reporter cells, One-Glo luminescence, 24 h; max activation: hits give high values. The method in brief: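 Cell-based rPXR luciferase reporter assay, 2,000 cells per well, rested 5hr at 37 C before compound addition in DMSO, then 24 hr at 37 C. One-Glo reagent was added and luminescence read after 30 min at room temperature.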
Chain of Nuclear receptor subfamily 1 group I member 2 (Rattus norvegicus) (Q9R1A7 whole entry, looked up): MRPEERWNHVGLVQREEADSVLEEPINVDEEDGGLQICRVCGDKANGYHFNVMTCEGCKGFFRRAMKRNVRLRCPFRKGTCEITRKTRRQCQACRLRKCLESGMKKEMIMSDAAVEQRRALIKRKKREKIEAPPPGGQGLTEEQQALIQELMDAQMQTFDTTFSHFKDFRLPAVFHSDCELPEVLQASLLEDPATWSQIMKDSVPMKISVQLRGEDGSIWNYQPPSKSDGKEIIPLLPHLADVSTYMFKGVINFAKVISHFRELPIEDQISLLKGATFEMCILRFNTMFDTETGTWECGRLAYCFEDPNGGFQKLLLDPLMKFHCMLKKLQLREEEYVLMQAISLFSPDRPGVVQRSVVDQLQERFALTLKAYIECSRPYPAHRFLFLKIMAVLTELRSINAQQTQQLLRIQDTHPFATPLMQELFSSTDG

The target of experiment [16] is Nuclear receptor subfamily 1 group I member 2 (Homo sapiens) (UniProt O75469). Briefly: CYP3A4 induction through human pregnane X receptor (PXR) by small molecules, qHTS assay (AID 1346984). Note: nearly all actives have a fitted effect of over 40% in size. The gist of the method:
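Luminescence readout: luciferase signal after One-Glo (30 min, room temperature), following 3 h at 37C with 3uM final Luciferin-IPA P450 substrate. Cells were DPX-2 (HepG2, PXR/CYP3A4-luc co-transfected) dosed for 24 h.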

For experiment [17] the target is unchanged. The experiment in a line: Human pregnane X receptor (PXR) activation by small molecules, qHTS assay (AID 1346985). Note: nearly all actives have a fitted effect of over 40% in size. The gist of the method: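 DPX-2 cells (HepG2 co-transfected with a PXR response element and a CYP3A4-promoter luciferase construct) were seeded at 2,000 per well, rested 5 hr at 37C, then exposed to DMSO-dissolved compounds for 24 hr. Activation was read as luciferase luminescence.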

Experiment [18] has as its target Cytochrome P450 1A2 (Homo sapiens) (UniProt P05177). Briefly: Cytochrome P450 Family 1 Subfamily A Member 2 (CYP1A2) small molecule antagonists: luciferase reporter qHTS assay (AID 1671199). Note: nearly all actives have a fitted effect of over 50% in size. Note: potency is the fitted concentration of half-maximal effect. The method in brief: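 P450-Glo CYP1A2, 1536-well qHTS: enzyme/proluciferin substrate + cpd (DMSO), 10 min RT; NADPH regen, 1 h RT; detection reagent, 20 min; luminescence, RLU.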

SMILES strings stand for the structures. A number with no mark means an inactive call. Inconclusive results are not listed. The source made the active and inactive calls. Unless noted, calls come from the whole dose curve; as a rule, active = well fitted curve in the direction sought with a large enough effect in the repeat runs; inconclusive = weak or mixed curves; inactive = no such curve, though single readings can be large; an effect the other way counts as inactive or inconclusive. Non-standard residues stand in square brackets, D forms with d. Residues, ends and D or L forms follow the SMILES beside them. *: point of attachment. Sta = CC(C)C[C@H](N)[C@@H](O)CC(=O)O; Isovaleryl = CC(C)CC(=O)*
% is set by controls: 0 for no effect and ±100 for the full control effect.

Chain of Nuclear receptor subfamily 1 group I member 2 (Homo sapiens) (O75469 whole entry, looked up): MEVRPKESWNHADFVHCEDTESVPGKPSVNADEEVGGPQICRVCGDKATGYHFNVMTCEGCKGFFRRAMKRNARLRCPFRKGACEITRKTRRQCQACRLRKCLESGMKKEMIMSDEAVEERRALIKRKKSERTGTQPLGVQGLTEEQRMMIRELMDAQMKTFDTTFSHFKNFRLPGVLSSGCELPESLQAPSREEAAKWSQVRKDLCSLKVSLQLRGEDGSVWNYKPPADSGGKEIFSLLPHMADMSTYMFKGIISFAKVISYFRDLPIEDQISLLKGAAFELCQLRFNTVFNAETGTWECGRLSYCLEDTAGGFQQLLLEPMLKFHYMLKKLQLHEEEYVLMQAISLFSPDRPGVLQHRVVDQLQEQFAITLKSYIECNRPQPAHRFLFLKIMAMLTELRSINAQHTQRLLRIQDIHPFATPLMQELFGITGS
Chain of Cytochrome P450 2C19 (Homo sapiens) (P33261 whole entry, looked up): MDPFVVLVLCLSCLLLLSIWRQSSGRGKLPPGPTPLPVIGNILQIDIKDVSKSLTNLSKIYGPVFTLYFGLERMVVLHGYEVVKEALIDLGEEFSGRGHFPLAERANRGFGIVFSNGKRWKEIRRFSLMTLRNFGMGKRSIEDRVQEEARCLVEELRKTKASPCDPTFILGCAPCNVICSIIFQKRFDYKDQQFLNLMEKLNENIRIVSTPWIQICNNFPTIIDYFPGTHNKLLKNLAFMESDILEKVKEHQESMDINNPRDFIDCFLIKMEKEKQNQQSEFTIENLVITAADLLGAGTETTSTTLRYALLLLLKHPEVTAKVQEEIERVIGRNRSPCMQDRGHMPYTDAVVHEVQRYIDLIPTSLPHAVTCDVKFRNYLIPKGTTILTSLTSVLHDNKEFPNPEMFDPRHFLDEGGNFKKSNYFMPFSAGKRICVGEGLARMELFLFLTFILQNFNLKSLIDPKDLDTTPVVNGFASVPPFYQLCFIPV
Chain of Voltage-gated inwardly rectifying potassium channel KCNH2 (Homo sapiens) (Q12809 whole entry, looked up): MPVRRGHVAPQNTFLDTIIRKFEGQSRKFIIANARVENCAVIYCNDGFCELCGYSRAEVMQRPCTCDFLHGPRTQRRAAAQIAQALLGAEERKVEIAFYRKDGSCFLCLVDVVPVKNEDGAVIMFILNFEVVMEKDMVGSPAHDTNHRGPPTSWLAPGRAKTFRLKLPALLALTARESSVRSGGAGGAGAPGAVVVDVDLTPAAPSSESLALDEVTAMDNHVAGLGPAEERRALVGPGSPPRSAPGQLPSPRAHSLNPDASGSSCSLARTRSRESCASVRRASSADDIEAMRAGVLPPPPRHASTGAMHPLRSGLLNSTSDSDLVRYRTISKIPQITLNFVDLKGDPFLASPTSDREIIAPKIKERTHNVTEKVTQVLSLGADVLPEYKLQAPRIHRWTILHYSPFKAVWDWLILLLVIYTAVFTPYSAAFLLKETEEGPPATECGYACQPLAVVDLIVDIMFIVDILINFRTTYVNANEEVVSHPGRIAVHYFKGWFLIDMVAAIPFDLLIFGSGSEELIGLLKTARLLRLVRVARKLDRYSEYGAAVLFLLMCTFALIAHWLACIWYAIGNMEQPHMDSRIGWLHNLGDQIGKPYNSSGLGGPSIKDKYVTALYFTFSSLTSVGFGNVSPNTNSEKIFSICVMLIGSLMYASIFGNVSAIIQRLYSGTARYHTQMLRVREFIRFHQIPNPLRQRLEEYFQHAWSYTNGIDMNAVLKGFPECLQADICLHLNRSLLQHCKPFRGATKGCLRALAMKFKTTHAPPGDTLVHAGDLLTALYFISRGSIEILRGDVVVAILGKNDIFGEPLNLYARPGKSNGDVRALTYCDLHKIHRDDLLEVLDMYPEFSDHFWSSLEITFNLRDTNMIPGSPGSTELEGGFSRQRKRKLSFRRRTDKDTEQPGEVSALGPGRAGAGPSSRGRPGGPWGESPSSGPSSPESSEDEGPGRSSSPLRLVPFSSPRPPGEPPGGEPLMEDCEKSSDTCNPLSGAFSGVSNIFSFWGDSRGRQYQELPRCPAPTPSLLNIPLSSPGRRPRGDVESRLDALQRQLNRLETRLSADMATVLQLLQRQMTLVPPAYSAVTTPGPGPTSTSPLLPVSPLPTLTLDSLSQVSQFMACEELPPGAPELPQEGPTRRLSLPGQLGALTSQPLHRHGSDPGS
Chain of Cytochrome P450 1A2 (Homo sapiens) (P05177 whole entry, looked up): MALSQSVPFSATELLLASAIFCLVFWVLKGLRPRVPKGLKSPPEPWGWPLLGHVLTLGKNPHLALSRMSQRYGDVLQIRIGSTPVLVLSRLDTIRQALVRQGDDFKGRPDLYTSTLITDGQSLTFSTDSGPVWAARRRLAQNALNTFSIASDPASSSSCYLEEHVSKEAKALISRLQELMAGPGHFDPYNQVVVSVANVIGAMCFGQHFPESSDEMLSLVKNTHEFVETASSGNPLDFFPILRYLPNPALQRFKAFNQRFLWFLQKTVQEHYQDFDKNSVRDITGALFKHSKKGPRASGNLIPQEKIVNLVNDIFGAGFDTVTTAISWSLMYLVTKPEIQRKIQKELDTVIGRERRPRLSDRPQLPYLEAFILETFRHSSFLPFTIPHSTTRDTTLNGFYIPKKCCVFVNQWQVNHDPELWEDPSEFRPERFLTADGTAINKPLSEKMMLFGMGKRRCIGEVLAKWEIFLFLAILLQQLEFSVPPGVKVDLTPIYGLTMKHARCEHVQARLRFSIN
Chain of Thyrotropin-releasing hormone receptor (Homo sapiens) (P34981 whole entry, looked up): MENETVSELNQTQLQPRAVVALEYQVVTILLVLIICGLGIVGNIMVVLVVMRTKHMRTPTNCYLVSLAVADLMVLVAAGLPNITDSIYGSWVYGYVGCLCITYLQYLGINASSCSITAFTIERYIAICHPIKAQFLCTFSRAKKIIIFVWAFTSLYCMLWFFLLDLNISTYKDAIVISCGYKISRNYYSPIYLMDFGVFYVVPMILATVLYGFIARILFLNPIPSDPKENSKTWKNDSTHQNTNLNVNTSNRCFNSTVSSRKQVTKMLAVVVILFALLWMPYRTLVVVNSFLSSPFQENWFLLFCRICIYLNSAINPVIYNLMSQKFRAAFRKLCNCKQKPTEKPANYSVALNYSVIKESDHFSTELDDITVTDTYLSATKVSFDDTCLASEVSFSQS
Chain of Cytochrome P450 2D6 (Homo sapiens) (P10635 whole entry, looked up): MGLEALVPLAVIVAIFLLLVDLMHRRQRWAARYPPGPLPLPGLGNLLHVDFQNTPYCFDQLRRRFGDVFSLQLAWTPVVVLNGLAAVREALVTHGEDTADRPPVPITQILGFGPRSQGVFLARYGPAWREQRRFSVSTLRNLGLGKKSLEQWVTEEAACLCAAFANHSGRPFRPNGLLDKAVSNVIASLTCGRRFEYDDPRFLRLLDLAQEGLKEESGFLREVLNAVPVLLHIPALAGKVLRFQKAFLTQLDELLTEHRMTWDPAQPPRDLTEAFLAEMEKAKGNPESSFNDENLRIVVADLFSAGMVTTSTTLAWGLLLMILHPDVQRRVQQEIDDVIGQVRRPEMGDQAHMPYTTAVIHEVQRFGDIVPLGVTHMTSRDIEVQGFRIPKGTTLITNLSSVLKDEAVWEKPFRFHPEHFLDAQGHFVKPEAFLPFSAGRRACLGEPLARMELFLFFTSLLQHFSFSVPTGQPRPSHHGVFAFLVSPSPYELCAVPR

For `C/C(=N\O)c1ccc(OCC(=O)N2CCCCC2)cc1`, the molecule was classed as inactive in experiment [1], in experiment [2], in [4], in experiment [5], in experiment [7] and in [8]. In addition, the Potency entry in experiment [3], in experiment [6], in experiment [10] and in [11] was “inactive” each time. In experiment [9], the Potency was 10.6 µM (active).
With `BrCCOc1ccccc1`, the outcome in [1], in [2], in experiment [4], in experiment [5], in experiment [7] and in experiment [8] was inactive. Besides, the Potency entry in [3], in [6], in experiment [14], in experiment [10] and in experiment [11] was “inactive” in each case. For the same molecule, the figures for the Potency in experiment [12] and in [13] were 56.6 µM (active) and 89.6 µM (active), respectively.
Turning to `CCCC(=O)C(CC)Sc1ccoc1C` (stereo not drawn), the call in experiment [1], in [2], in experiment [4], in [5] and in [7] was inactive. The Potency result in experiment [3], in [6], in experiment [9], in experiment [12] and in [10] was “inactive” each time.
In the case of `CCCCc1ccc(Cl)cc1`, the result in experiment [1], in experiment [2], in experiment [4], in [5] and in [7] was inactive. For the same molecule, the Potency result in [3], in experiment [6], in experiment [12], in [13], in [14] and in experiment [10] was “inactive” throughout.
In the case of `C[C@]12C=CC(=O)C=C1[C@@H](F)C[C@@H]1[C@@H]2[C@@H](O)C[C@@]2(C)[C@H]1CC[C@]2(O)C(=O)CO`, the call in [1], in [2], in experiment [4], in experiment [7], in experiment [8] and in experiment [16] was inactive. The molecule was called inactive in experiment [17]. For the same molecule, the Potency entry in [3], in experiment [6], in experiment [9], in experiment [12], in experiment [13] and in [14] was “inactive” throughout. Besides, the Potency entry in [18] and in experiment [10] was “inactive” in each case. In experiment [15], the Potency was 12.6 µM (active).
`COC(=O)C(c1ccccc1Cl)N1CCc2sccc2C1` (stereo not drawn): the call in experiment [1], in experiment [2], in experiment [4], in [5], in experiment [7] and in experiment [8] was inactive. The Potency result in experiment [3], in experiment [6] and in [10] was “inactive” each time. The Potency is 17.4 µM (active) in experiment [12], 0.871 µM (active) in [13], 17.4 µM (active) in [14] and 15.5 µM (active) in experiment [18].
Take `COc1cc(NS(=O)(=O)c2ccc(N)cc2)ncn1`: the outcome in experiment [1], in [2], in experiment [4], in experiment [5], in [7] and in experiment [8] was inactive. Further, the Potency entry in [3], in experiment [6], in experiment [12], in [10] and in experiment [11] was “inactive” each time. The max activation in [15] is -2.45%.
With `CCCCCCCCCCCC(C)=O`, the molecule was called inactive in [1], in experiment [2], in experiment [4], in experiment [5], in experiment [7] and in [8]. Besides, the Potency result in experiment [3], in experiment [6], in experiment [12], in experiment [14], in [10] and in experiment [11] was “inactive” throughout.
As for `CC1=C(O)C(=O)CO1`, the molecule was classed as inactive in [1], in experiment [2], in [4], in [5], in experiment [7] and in [8]. The Potency entry in experiment [3], in [6], in experiment [12], in experiment [10] and in [11] was “inactive” in each case.
In the case of `COC(=O)c1ccccc1Cl`, the molecule was classed as inactive in experiment [1], in experiment [2], in experiment [4], in [5], in [7] and in experiment [8]. Moreover, the Potency result in experiment [3], in experiment [6], in experiment [12], in experiment [13], in [14] and in experiment [18] was “inactive” in each case. Moreover, the Potency result in [10] and in [11] was “inactive” throughout.
For the molecule `CC(C)CC(=O)N[C@H](C(=O)N[C@H](C(=O)N[C@@H](CC(C)C)[C@@H](O)CC(=O)N[C@@H](C)C(=O)N[C@@H](CC(C)C)[C@@H](O)CC(=O)O)C(C)C)C(C)C` (Isovaleryl-VV[Sta]A[Sta]-OH), the outcome in [1], in experiment [2], in [4], in experiment [5], in [7] and in experiment [8] was inactive. Further, the molecule was called inactive in experiment [16] and in experiment [17]. For the same molecule, the Potency entry in experiment [3], in experiment [6], in experiment [12], in [13], in [14] and in experiment [10] was “inactive” throughout. Moreover, in experiment [11], the Potency result was “inactive”. Further, the max activation in [15] is -4.42%.
As to `CC(C)(Sc1cc(C(C)(C)C)c(O)c(C(C)(C)C)c1)Sc1cc(C(C)(C)C)c(O)c(C(C)(C)C)c1`, the call in experiment [1], in experiment [2], in experiment [4], in [5], in experiment [7] and in [8] was inactive. For the same molecule, the Potency result in experiment [3], in experiment [6] and in experiment [10] was “inactive” throughout. In addition, the max activation in experiment [15] is -1.55%.
Take `NC(=O)CC[C@@H](N)C(=O)O`: the call in experiment [1], in [2], in experiment [4], in experiment [5], in experiment [7] and in [8] was inactive. In addition, the Potency entry in [3], in experiment [6] and in [10] was “inactive” in each case. The max activation in experiment [15] was 0.0386%.
Turning to `Cc1ccccc1OCC(=O)O`, the molecule was called inactive in [1], in experiment [2], in experiment [4], in experiment [5], in [7] and in experiment [8]. Also, the Potency result in experiment [3], in experiment [6], in [12], in [13], in experiment [18] and in [10] was “inactive” in each case. For the same molecule, in [11], the Potency result was “inactive”. Also, the Potency in [14] is 79.6 µM (active).
